# Screening data: PubChem, several laboratories
# In the library only some 2.4% were active in any assay of this set; here they are far more common.
# ANO1 block: mouse TMEM16A channel inhibition, primary screen. Q8BHY3. normalized B-score (activity score, 25-100; higher = stronger inhibition) at 10 µM. 1.2% of 310,000 active. HEK293 TMEM16A/YFP iodide influx fluorescence, ionomycin. AID 588511;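 active = ratio plate-corrected score three or more library SD toward inhibition, starting fluorescence score within five deviations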;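 note: score derived from kinetic fluorescence span divided by baseline fluorescence per well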
# Target sequence (Q8BHY3 whole entry, looked up): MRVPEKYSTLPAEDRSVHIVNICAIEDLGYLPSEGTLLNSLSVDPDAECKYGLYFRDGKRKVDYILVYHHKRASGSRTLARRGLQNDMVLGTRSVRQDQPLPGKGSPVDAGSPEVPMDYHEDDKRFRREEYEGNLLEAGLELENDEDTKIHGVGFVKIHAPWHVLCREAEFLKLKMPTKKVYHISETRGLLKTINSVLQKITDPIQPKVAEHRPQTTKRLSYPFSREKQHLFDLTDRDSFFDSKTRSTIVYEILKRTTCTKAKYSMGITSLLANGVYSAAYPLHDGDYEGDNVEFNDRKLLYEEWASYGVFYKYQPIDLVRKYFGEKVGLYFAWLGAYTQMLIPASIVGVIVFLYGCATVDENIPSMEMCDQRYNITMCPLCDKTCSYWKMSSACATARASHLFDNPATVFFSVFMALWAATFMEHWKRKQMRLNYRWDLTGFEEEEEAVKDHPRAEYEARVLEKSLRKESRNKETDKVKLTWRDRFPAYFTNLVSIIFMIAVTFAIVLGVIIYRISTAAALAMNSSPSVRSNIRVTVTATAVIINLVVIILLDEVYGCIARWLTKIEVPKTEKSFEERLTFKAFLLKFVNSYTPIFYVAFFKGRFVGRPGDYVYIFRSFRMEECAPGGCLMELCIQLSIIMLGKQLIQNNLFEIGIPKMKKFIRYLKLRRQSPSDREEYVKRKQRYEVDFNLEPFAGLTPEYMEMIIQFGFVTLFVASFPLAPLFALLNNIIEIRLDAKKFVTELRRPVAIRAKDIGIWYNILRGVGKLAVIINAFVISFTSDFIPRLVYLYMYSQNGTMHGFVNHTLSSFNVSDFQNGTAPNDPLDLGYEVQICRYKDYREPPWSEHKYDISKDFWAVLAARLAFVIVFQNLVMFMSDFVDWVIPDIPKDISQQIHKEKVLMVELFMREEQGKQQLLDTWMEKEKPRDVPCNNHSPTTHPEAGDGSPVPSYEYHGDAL
# CRFR2-BP antag: blocks CRF-induced signaling of the CRF-BP/CRF-R2 complex; HEK293 CRF-R2/CRF-BP, CRF-induced calcium fluorescence; inhibition, % at 11.8 µM; 0.59% of 350,000 active;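 active = inhibition of the ligand-induced calcium signal above about 50% at the single tested concentration, limit read from the data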
# cardiac RTF act: increases calcium sensitivity of human cardiac regulated thin filaments | 0.24% of 340,000 active | IANBD-labeled TnC RTF fluorescence at EC20 calcium; 0% EC20 calcium, 100% full calcium | activation, % at 7.2 µM | P19429+P45379;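 active = activation above the mean over all tested compounds plus 3 SD, cut at about 30% in these data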;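 note: rise in fluorescence read as greater calcium sensitivity of cardiac thin filaments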
# Cardiac RTF inh: cardiac RTF calcium desensitization. P19429+P45379. IANBD-labeled cardiac RTF, Ca2+ fluorescence. inhibition, % at 7.15 µM. 0.12% of 340,000 active;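 active = inhibition above the mean inhibition of all tested compounds plus 3 SD, cut at about 17% in these data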;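 note: assay run at fixed EC70 calcium of 1.6 mM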
# ANO1 activ: activators or potentiators of mouse TMEM16A chloride channel; Q8BHY3; HEK293 TMEM16A/YFP-H148Q/I152L, iodide quench fluorescence; active compounds read low; B-score at 10 µM; 0.3% of 340,000 active;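 active = fluorescence-ratio B-score plate-corrected deviation score at least 3 library SD below zero, with starting fluorescence score within 5 deviations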;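 note: channel opened by trigger with iodide after compound preincubation; score built on the fluorescence ratio of max minus min over baseline; more negative score means more quench and so TMEM16A activation or potentiation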
# CRFR2-BP ag: CRF-BP/CRF-R2 complex agonism. HEK293 CRF-R2/CRF-BP, calcium dye fluorescence (FLIPR); percent of saturating CRF peptide response. activation, % at 13.2 µM. 0.46% of 350,000 active;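 active = activation of at least 50%, plus an integration ratio under a set limit after plate pattern correction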;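 note: plate controls were neutral control wells without compound for no effect and CRF at EC100 for full effect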
# The depositor's hits bear a star; i = inactive; . = no result given.
SMILES,ANO1 block,CRFR2-BP antag,cardiac RTF act,Cardiac RTF inh,ANO1 activ,CRFR2-BP ag
O=C(O)c1cnn(-c2nc(-c3ccc(Cl)c(Cl)c3)cs2)c1C(F)(F)F,i,50.2*,0.5,2.3,i,-2.3
COc1ccc(NC(=O)Nc2ccc(O)c3ccccc23)cc1,i,50.4*,.,.,i,-4.7
O=[N+]([O-])c1ccc(NC(=S)NCCc2ccc(F)cc2)cc1,100*,53.9*,0.5,-5.5,-4.87*,28.8
CCOC(=O)c1c(C)[nH]c(C(=O)OCC(=O)Nc2ccc(Cl)cn2)c1C,.,2.1,1.4,-1.3,i,2.3
CC[C@@H](C)C(NC(=O)OC(C)(C)C)c1cn([C@@H](CCC(=O)OC(C)(C)C)C(=O)N2CCN(C(=O)OC(C)(C)C)CC2)nn1 (some centres not stated),i,2.9,-5.8,0.5,i,-3.0
COc1cc2c3nnc(-c4ccc(F)cc4)c-3cn(Cc3cccc(F)c3)c2cc1OC,i,1.9,48.5*,-62.7,i,13.6
CC(=O)c1cccc(OCC(=O)N(Cc2ccco2)c2c(N)n(Cc3ccccc3)c(=O)[nH]c2=O)c1,.,0.0,3.8,-8.2,i,-1.2
CCCNC(=O)COc1ccc(-c2nn(C)c(=O)c3ccccc23)cc1,i,2.1,1.2,-2.8,i,0.4
CC(=O)NC1=NC(=O)/C(=C/c2cc(C)n(-c3cccc(C(=O)O)c3)c2C)S1,.,3.1,.,.,-6.38*,5.8
CCOC(=O)Cc1csc(N/N=C\c2ccc(N(C)C)cc2)n1,i,-15.2,-2.9,-2.4,i,1.4
CC(OC(=O)c1ccccc1NS(=O)(=O)c1cccc(C(F)(F)F)c1)C(=O)N(C)Cc1ccccc1 (configuration not stated),100*,-5.8,-1.8,-1.7,i,3.6
CCOc1ccccc1Nc1nnc(SCC(=O)N(C)C2CCS(=O)(=O)C2)s1 (configuration not stated),.,-4.0,-5.2,6.8,i,-0.6
CN(C)C(=O)CCSc1nnc(-c2ccco2)o1,i,-11.0,-0.7,5.1,i,-1.5
O=C(Cc1ccc(Br)c2ccccc12)N/N=C/c1ccccn1,25*,-59.8,-0.1,1.4,i,0.1
CCN(CC)S(=O)(=O)c1cccc(NC(=O)c2ccc(Br)cc2)c1,i,5.4,-4.1,-23.4,i,1.6
Cc1onc(-c2ccccc2)c1C(=O)NCc1ccco1,i,-2.9,0.6,6.4,-16.3*,0.9
O=C(Nc1cccc2ccccc12)c1ccccc1NS(=O)(=O)c1cccc2cccnc12,i,13.2,-3.5,-17.6,i,0.7
COc1cccc(CNC[C@H]2O[C@@H](n3ccc(N)nc3=O)[C@H](O)[C@@H]2O)c1OCc1ccc(F)cc1Cl,.,14.4,.,.,.,1.1
COc1ccccc1C1SCCN1S(=O)(=O)c1ccccc1 (configuration not stated),.,107.7*,.,.,.,-1.3
Cc1cc(=O)[nH]c(SCC(=O)Nc2ccc(Br)cc2)c1C#N,100*,63.5*,-0.8,-12.7,i,67.1*
Cc1cc(/C=N/NC(=O)C(=O)NCc2ccccn2)c(C)n1-c1ccccc1,i,-0.5,1.3,-10.5,i,0.1
CC1CC(C)CN(C(=O)C(NS(=O)(=O)c2ccc3c(c2)oc(=O)n3C)C(C)C)C1 (configuration not stated),i,3.5,-2.0,-3.0,i,-1.0
COc1ccc(NS(=O)(=O)c2ccc(N3CCCC3=O)cc2)cn1,i,4.5,1.4,-2.2,i,-0.8
O=C(COC(=O)c1ccc(O)cc1O)Nc1nnc(-c2ccccc2)o1,i,12.8,-7.5,-0.9,i,-0.6
CN1CCC(N(CCc2ccccc2)C(=O)CCC(=O)O)CC1,i,-3.5,35.4*,-7.6,i,3.4
SMILES,ANO1 block,CRFR2-BP antag,cardiac RTF act,Cardiac RTF inh,ANO1 activ,CRFR2-BP ag
CC1(C)CC2(CCO1)OC(=O)CC2C(=O)Nc1ccccc1Cl (configuration not stated),i,-0.3,-5.2,-14.7,i,-1.9
COc1cccc(OC)c1C(=O)NC(=S)NNC(=O)[C@H]1C[C@@H]1c1ccccc1,i,-1.7,-2.0,3.7,i,-0.5
CCCCCC(=O)NNC(=O)c1ccc(F)cc1,i,53.0*,4.9,1.1,i,-0.2
O=C(Cc1cnc2ncnn2c1)N1CCc2c([nH]c3ccccc23)C1c1ccccn1 (configuration not stated),i,-9.5,-2.5,-0.3,i,-2.1
O=C(NCc1cccc(Cl)c1)C1CCC(=O)N(CC2CCCCC2)C1 (configuration not stated),i,85.7*,-1.0,-6.1,i,-4.3
CCn1nc(C(=O)NNS(=O)(=O)c2ccc(C)cc2)c2ccccc2c1=O,.,4.8,3.3,-2.9,i,-2.1
O=C(NNC(=O)c1ccccc1[N+](=O)[O-])c1ccc(NS(=O)(=O)c2cccs2)cc1,i,-3.9,-1.4,-0.3,i,0.1
O=[N+]([O-])c1ccc(N(c2ccccc2)c2ccccc2)cc1,i,-37.5,21.6,-24.2,i,54.5*
CCOC(=O)c1sc(Nc2nc3c(OC)cccc3s2)nc1C,100*,.,-1.9,-32.4,i,.
CC12CC3CC(C)(C1)CC(C(=O)NNC(=O)c1ccncc1)(C3)C2,i,66.2*,0.3,0.5,i,0.2
Cc1ccc(C)c(/C=N/NC(=S)NCCc2ccccc2)c1,100*,9.1,1.9,-1.7,i,-1.3
O=C(/C=C/c1ccco1)OCc1nnc(-c2ccc(Cl)cc2)o1,i,86.7*,-2.7,1.5,i,0.5
CCCCCCc1cc2cc(-c3nnc(-c4cc(OC)c(OC)c(OC)c4)o3)c(=O)oc2cc1O,i,-41.5,.,.,.,98.7*
CC(Sc1nnc(Cc2ccccc2)o1)C(=O)Nc1ccccc1[N+](=O)[O-] (configuration not stated),.,-6.3,-3.0,4.6,i,0.7
CCCC(=O)Nc1ccc2c(c1)nc(CCN1CCCCC1)n2C,i,-9.7,-8.2,-9.2,i,-0.1
Cc1c(C(c2ccc([N+](=O)[O-])cc2)c2c(C)n(C)n(-c3ccccc3)c2=O)c(=O)n(-c2ccccc2)n1C,i,-19.4,-1.4,-5.4,i,0.8
Cc1ccc(S(=O)(=O)N2CCN(C(=O)CCC(=O)Nc3ccc(Br)c(C)c3)CC2)cc1,.,-8.5,-2.3,-1.1,i,0.2
CCCCCCc1cc2cc(C(=O)Nc3ccccc3OC)c(=O)oc2cc1O,i,-1.0,-3.9,4.2,i,102.0*
CCOC(=O)c1c(C)oc2ccc(O)c(CN(C)C)c12,i,-26.6,-0.7,-4.4,i,-1.0
CC(C)c1ccc(NC(=S)NCc2ccc3c(c2)OCO3)cc1,i,-8.5,4.1,-8.3,i,0.4
